Pf Dd2 inh = blocks in vitro growth of P. falciparum Dd2; P. falciparum Dd2 growth, SYBR Green, 72 h; Potency, µM (highest dose often 28.9 µM), hits mostly inhibitors; actives 4.3% (n = 120,000); AID 1347417; active means well fitted inhibition curve with a large enough effect; further: nearly all actives have a fitted effect of over 65% in size
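Infected erythrocytes (Dd2, 0.3% parasitemia, 2.5% hematocrit final) are added to compound in RPMI-1640/Albumax II medium, grown 72 h at 37C in low oxygen, then lysed with saponin/Triton-X containing SYBR Green and read by fluorescence.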
Numbers stand for hits; 0 = inactive. This excerpt belongs to a sample that is enriched for hits.

SMILES	Pf Dd2 inh
Cc1ccc(CN(Cc2cccn2-c2nnc(N3CCCC3=O)s2)C(=O)Nc2ccccc2Cl)cc1	11µM
Cc1cccnc1C(=O)N[C@@H]1CN(Cc2ccccc2)C[C@H]1CN(C)C	0
O=C1CC(c2ccccc2)N(C(=O)CNC(=O)c2ccncc2)CCCCCCN1 (stereo not given)	0
COc1cc(Cl)ccc1C(=O)N1CCN(c2cc(C(F)(F)F)ncn2)CC1	0
Cc1nn2c(c1-c1ccccc1-c1ccccc1)N(C(=O)c1cccnc1)CCC2	0
CCCCNC(=O)CCC(=O)NNc1nc2ccccc2c2nc(-c3ccccc3)nn12	0
CCCNC(=O)N1CCOC[C@H](Oc2ccc(OC)cc2)C1	0
CNc1cc(C2CC(NS(=O)(=O)c3ccc(Cl)s3)C2)nc(N)n1 (stereo not given)	7.9µM
O=c1cc(-c2ccccn2)oc2c(NCc3ccccc3)nccc12	0
COc1ccc(F)cc1C(=O)NCc1c(C)ncc2c1CCNC2	0
COCCC1(C(=O)O)CCCN(CCCn2ccnc2C)C1 (stereo not given)	0
COCCNC(=O)C1COC2(CCN(C(=O)c3ccc(OC)cc3)CC2)N1C(=O)c1ccccc1 (stereo not given)	0
Cc1cc(S(=O)(=O)N2CCC(N(C(=O)C3CC3)C3CCOCC3)CC2)ccc1Cl	0
CCOC(=O)C1(Cc2cccc(OC)c2)CCCN(Cc2cnc[nH]2)C1 (stereo not given)	0
Cc1ccc(C2(O)CCN(c3ncccc3C(F)(F)F)CC2)nc1	0
O=C1NCc2ccccc2CC12CCCN(Cc1cc(F)ccc1O)C2 (stereo not given)	8.9µM
CCNCc1ccc(-c2ccccc2)o1	0
COc1ccc(C(=O)c2sc(Nc3cc(Cl)ccc3C)nc2N)cc1OC	0
O=C([C@@H]1C[C@H](F)CN1C(=O)c1ccsc1)N1CCCCC1	0
CCOC(=O)C1=C(C)N=C2SC=C(CC(=O)NC3CC3)N2C1c1cccc([N+](=O)[O-])c1 (stereo not given)	0
Cc1n[nH]c(C)c1CCc1nc2c3ccccc3nc(SCC(=O)Nc3ccc(F)cc3)n2n1	8.9µM
Cc1cccc(NC(=O)C2CCN(c3nnc(-n4c(C)ccc4C)s3)CC2)c1C	0
COc1ccc(C(=O)Nc2ccc(-c3noc([C@@H]4CCCN4Cc4ccco4)n3)cn2)cc1	0
COC1CN(c2cccc(F)c2)C12CCN(C(=O)c1ccncc1)CC2 (stereo not given)	0
Cc1ccc(OCCn2cc(C(=O)c3cccs3)c3ccccc32)cc1	3.98µM
SMILES	Pf Dd2 inh
O=C(Nc1ccc(Cl)cc1)c1cnn2c1NC(c1ccccc1)=CC2c1ccccc1 (stereo not given)	3.16µM
COc1ccc(NC(=O)c2ccc3c(c2)OCCN(c2ccccc2)C3)cn1	0
c1ccc(Nc2cc3c(cn2)NCCN(Cc2ccsc2)C3)cc1	0
COc1cc2nc(SCC(=O)Nc3cccc(C)c3)n3nc(-c4ccccc4)nc3c2cc1OC	0
CCc1cnc(C)nc1N1CCN(Cc2ccccc2F)C(CCO)C1 (stereo not given)	0
Cc1cnc(C(=O)NC2C[C@H]3CC[C@@H](C2)N3C(=O)c2cnccc2C)cn1 (stereo not given in full)	0
COc1ccc(-c2cnnn2-c2ccc(NC(=O)c3ccccc3OC)cc2)cc1	0
COCCCNC(=O)c1ccc(CN2C(=O)NC3(CCS(=O)(=O)CC3)C2=O)cc1	0
COc1ccc(Nc2ncc3c(n2)CCN(Cc2ccc(Br)s2)C3)c(OC)c1	10µM
CCN(CC)CCSc1nnc2c3cc(F)ccc3n(CC)c2n1	0
Cc1ccccc1-c1noc(CNC(C)c2ccc(-n3cncn3)cc2)n1 (stereo not given)	0
CC(NC(=O)C1CCC1)C(=O)N1CCN(c2ccccn2)CC1 (stereo not given)	0
COC(=O)c1ccc2c(c1)nc1n2[C@@H](CNS(=O)(=O)c2ccccc2)COC1	0
COc1ccc(C(=O)Nc2cc(NC(=O)c3ccco3)ccc2OC)cc1Cl	0
O=C(NCc1ccccc1)c1cc2c(s1)CCN(C(=O)c1ccccc1)C2	0
CCCSC1=NC2(CCN(C(=O)NC3CCCCC3)CC2)N=C1c1ccccc1	0
O=C(CN1C(=O)C(c2ccccc2)=NC12CCCCCC2)Nc1cccc(Cl)c1	0
O=C(c1ccc2cccc(F)c2n1)N1CCN(C(=O)C2CCCCC2)CC1	0
O=C(Nc1cccc(F)c1)N1Cc2[nH]cnc2C[C@H]1c1nc(-c2ccccc2)no1	0
CN1c2cc(C(=O)NCc3ccc(Cl)cc3)ccc2C(=O)N2CCCCC21 (stereo not given)	0
O=c1cc(-c2ccccc2)nc(SCc2nc(-c3ccc(Cl)cc3)no2)[nH]1	0
CC(C)CCN1CCC2(CC1)C(=NC1CCCC1)NC(=O)N2c1cc(F)cc(F)c1	0
COc1ccc(CN2C(=O)COC[C@H]2C(=O)NCc2ccc(Cl)cc2)cc1OC	0
O=C(Cc1ccc(F)cc1)NCc1nnc2cc(-c3nc(C4CC4)no3)ccn12	4.5µM
CCOC(=O)N1CCc2c(sc3c2c(=O)n(-c2ccc(CC)cc2)c(=O)n3Cc2ccc(F)cc2Cl)C1	10µM
SMILES	Pf Dd2 inh
C[S+](=O)([O-])N1CC2ON=C(C(=O)N3CCOCC3)C2C1 (stereo not given)	0
COc1cccc(NC(=O)c2sc3nc(C)c(C(=O)Nc4ccc(C)cc4C)c(-c4ccco4)c3c2N)c1	3.2µM
O=C1CC(c2ccccc2)N(C(=O)CNC(=O)Cn2c(=O)oc3ccccc32)CCCCCCN1 (stereo not given)	10µM
CCOC(=O)c1c(NC(=O)c2ccc(S(=O)(=O)N(CCOC)CCOC)cc2)sc2c1CC(C)(C)NC2(C)C	10µM
CC(C)CC(=O)N1CC2CC(C1)[C@H]1CCCC(=O)N1C2 (stereo not given in full)	0
CSc1ccc(CNC(=O)C2CCN(c3cc(C(F)(F)F)ncn3)CC2)cc1	0
CC(=O)Nc1ccc(CN2C(=O)OC3(CCN(Cc4ccccc4)CC3)C2(C)c2ccccc2)cc1 (stereo not given)	0
Cc1cc(C)n(-c2nc3ccccc3nc2Nc2cc(Cl)ccc2C)n1	0
O=C(CN1CC2CC(C1)[C@H]1CCCC(=O)N1C2)NCC1CCCCC1 (stereo not given in full)	0
CC1(C(=O)O)CCN(S(=O)(=O)c2ccsc2)CC1	0
Cc1ccc(C2Cn3nnc(C(=O)N4CCC(C(=O)NCCc5cccs5)CC4)c3CO2)cc1 (stereo not given)	0
O=C(Cc1c[nH]c2ncc(-c3ccc(F)c(Cl)c3)cc12)NCc1cccnc1	4.5µM
CC(CCc1ccccc1)NC(=O)Cn1ncc2c3ccccc3n(Cc3cccc(Cl)c3)c2c1=O (stereo not given)	0
Cc1cccc(NC(=O)N2CCCC(CN3CCOCC3)CC2)c1 (stereo not given)	0
CC1(C)[C@H](Cc2cc(CCO)on2)C[C@@H]1NCc1ccco1	0
CCC(=O)N(CCC(c1ccccc1)c1ccc2c(c1)OCO2)Cc1ccc(OC(C)C)cc1 (stereo not given)	0
Cc1cc(N2CCN(CC3CCCCC3)C(CCO)C2)nc(N)n1 (stereo not given)	0
COc1cccc(NC(=O)c2ccc(-c3nnc4ccc(NC(=O)C5CCC5)cn34)cc2)c1	0.28µM
COc1ccccc1CNC(=O)C1CCN(Cc2nc(-c3ccc(OC)c(OC)c3)oc2C)CC1	0
COc1ccc(Cl)cc1NC(=O)c1sc2nc3c(cc2c1N)N1CCC3CC1	0

Screening results deposited in PubChem BioAssay by National Center for Advancing Translational Sciences (NCATS).
